Source: PubChem BioAssay
AmpC no deterg = AmpC beta-lactamase inhibition without detergent; P00811; AmpC nitrocefin hydrolysis, absorbance 480 nm, 0.0001% Triton; Potency, µM (highest dose often 57.1 µM), inactives show at the highest dose activity change, negative = inhibition, hits mostly inhibitors; 330,000 compounds, 0.52% hits; AID 485341;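 note: potency is the fitted concentration of half-maximal effect; plate controls were no compound for no effect and no enzyme for full effect; nearly all actives have a fitted effect of over 20% in size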
Target sequence (P00811 whole entry, looked up): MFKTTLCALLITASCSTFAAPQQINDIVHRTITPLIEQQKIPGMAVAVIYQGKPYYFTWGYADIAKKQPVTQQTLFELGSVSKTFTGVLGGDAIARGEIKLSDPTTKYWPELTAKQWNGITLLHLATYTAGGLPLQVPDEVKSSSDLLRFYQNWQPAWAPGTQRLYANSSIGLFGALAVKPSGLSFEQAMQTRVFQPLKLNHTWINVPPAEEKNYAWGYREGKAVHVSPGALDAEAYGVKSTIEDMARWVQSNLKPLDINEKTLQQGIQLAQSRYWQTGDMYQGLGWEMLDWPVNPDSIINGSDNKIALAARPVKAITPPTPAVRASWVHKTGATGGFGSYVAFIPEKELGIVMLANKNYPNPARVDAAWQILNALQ
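AmpC (5.3 nM in the dispensed reagent) in 20 mM phosphate pH 7.0 with 0.01% (detergent screen) or 0.0001% Triton X-100 was preincubated with compounds for 15 min at room temperature. Nitrocefin was then added from an 800 uM solution, and hydrolysis was followed at 480 nm.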
AmpC inh detg = blocks E. coli AmpC beta-lactamase in detergent assay. P00811. AmpC hydrolysis of nitrocefin, absorbance 480 nm, 0.01% Triton. Potency, µM (highest dose often 114 µM), for inactives: at the top dose activity change, negative = inhibition, usual class: inhibitors. 370,000 compounds, 0.041% hits;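 note: potency is the fitted concentration of half-maximal effect; 0% = no-compound wells and -100% = no-enzyme wells; nearly all actives have a fitted effect of over 25% in size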
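AmpC (5.3 nM in the dispensed reagent) in 20 mM phosphate pH 7.0 with 0.01% (detergent screen) or 0.0001% Triton X-100 was preincubated with compounds for 15 min at room temperature. Nitrocefin was then added from an 800 uM solution, and hydrolysis was followed at 480 nm.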
Shiga inhibitor = inhibitors of Shiga toxin in Vero cells; inhibition, % at 38.7 µM; 290,000 compounds, 9.2% hits; Vero cells, Shiga toxin protein synthesis inhibition reporter; in the data active = inhibition mostly above about 28%, no sharp cut-off; inactive = mostly below about 43%; note: 0% is about no effect
SARS PLP yeast = inhibitors of SARS-CoV papain-like protease in yeast. 330,000 compounds, 0.19% hits. S. cerevisiae expressing SARS-CoV PLpro, growth rescue. AID 485353. Potency, µM (doses to about 32.9 µM), inactives show at the top dose activity, positive = growth rescue, actives largely listed as activators; calls by dose curve; note: potency is the fitted concentration of half-maximal effect; 0% is about no effect; nearly all actives have a fitted effect of over 55% in size
AMA1-RON2 inh = AMA1-RON2 (P. falciparum) interaction inhibition; AlphaScreen AMA1-biotinylated RON2 peptide binding; AID 720542; 360,000 compounds, 0.2% hits; Potency, µM (highest dose often 58.2 µM), without a hit: at the top dose activity change, negative = inhibition, most hits filed as inhibitors;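 note: potency is the fitted concentration of half-maximal effect; 0% = vehicle wells and -100% = peptide control; nearly all actives have a fitted effect of over 45% in size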
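AMA1 (3D7) with his tag at 25 nM final met compounds first, then biotinylated RON2 peptide at 25 nM; detection used donor plus acceptor beads, 10 µg/mL apiece, read by AlphaScreen after 30 min at room temperature.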
Cycloheximide cs = counter-screen hit for Shiga toxin inhibitors, cycloheximide. cell reporter, cycloheximide protein synthesis inhibition counterscreen. AID 2314. max response, %. 300,000 compounds, 12% hits; in the data active = max response mostly above about 13%, no sharp cut-off; inactive = mostly below about 14%; note: read at 38.3 µM for the half of the compounds with a filed dose; 0% is about no effect
Numbers without * were called inactive; ? = inconclusive; / = no result shown; + = active, no number; [ ] = remark or other dose. Only a selection was taken, and hits are over-represented in it overall. Unless noted, calls come from the whole dose curve; as a rule, active = well fitted curve in the direction sought with a large enough effect; inconclusive = small, poorly fitted or top-dose-only effect, or another doubt; inactive = no such curve, though single readings can be large; an effect the other way counts as inactive or inconclusive.

SMILES | AmpC no deterg | AmpC inh detg | Shiga inhibitor | SARS PLP yeast | AMA1-RON2 inh | Cycloheximide cs
Clc1cccc(Cl)c1CSc1cc2c(nn1)-c1ccccc1CC2 | -15% | -7% | -26 | -2% | -2% | -2
O=C(CSCc1ccccc1Cl)Nc1ccc2c(c1)OCCO2 | -9% | 1% | 95* | 4% | -16% | 58*
Cc1nc(C)c(-c2ccc(SCc3ccccc3C)nn2)s1 | 96% | -9% | 34* | -11% | -4% | 45*
Cc1cccc(Nc2nc3ccccc3s2)c1C | -53% | -6% | 100* | 19% | -20% | 49*
CCn1c2ccccc2c2cc(NC(=O)COC(=O)c3ccc(NC(=O)CC#N)cc3)ccc21 | 32µM* | 0% | / | -1% | -21% | /
CC(C)(C)c1ccc(OCc2ccc(C(=O)Nc3cccnc3)o2)cc1 | 27% | -10% | 157* | -10% | -3% | 75*
CCOc1ccc2nc(N3C(=O)/C(=C/c4ccccc4)NC3=S)sc2c1 | -18% | -17% | 177* | 3% | 18% | 27*
COc1ccc(C(=O)Cc2cc3cccc(OC)c3oc2=O)cc1 | -17% | -4% | 5 | 1% | 2% | -3
CN(C)CCCNC(=O)COc1ccc(Br)cc1Cl | -38% | 0% | -23 | 13% | 3% | 1
CN(C)CCNC(=O)c1cc2sc3ccccc3c2s1 | 21% | -6% | 85* | -3% | 2% | 40*
CCn1ncc(C(=O)Nc2ccc(S(=O)(=O)N3CCCC3)cc2)c1C | 8% | -6% | 9 | -3% | -3% | 7
COc1ccccc1C(=O)NCCC(=O)Nc1cccc(C)n1 | -14% | 4% | 13 | -5% | 2% | 22*
CCCc1nnc(NC(=O)CCC(=O)Nc2ccc(Br)cc2)s1 | -13% | 1% | -3 | 0% | -4% | 1
COc1ccc(F)cc1S(=O)(=O)n1cc(C)nc1-c1ccccc1 | -9% | -7% | -7 | 0% | 27% | -2
COc1ccc2c3c([nH]c2c1)C(C)N(C(C)=O)CC3 (stereo not given) | -3% | 1% | 22 | 0% | -6% | 1
CCCOc1ccc(C(=O)c2nc3c(n2O)CCCC3)cc1 | -18% | 2% | 50* | -17% | 43% | 27
CC(=O)Nc1ccc(/C(C)=N/NC(=O)c2ccc(F)cc2)cc1 | -25% | 0% | + | 3% | 40% | 24*
O=C(O)c1ccc(-c2nc3ccccc3[nH]2)cc1 | -8% | -5% | -12 | -4% | 13% | 1
COc1ccc(C(=O)COC(=O)c2ccc(N(C)C)cc2)cc1 | -21% | 1% | -11 | 13% | 70% | -1
COc1ccccc1NS(=O)(=O)c1cc(NC(=O)c2sc3cc(Cl)ccc3c2Cl)ccc1C | -23% | -2% | -15 | 0% | 4% | -4
O=C(NCC1CCCO1)c1cc2c(s1)CS(=O)(=O)C2 (stereo not given) | -1% | 7% | 8 | 0% | 2% | 7
COc1ccc(/C=C/C(=O)c2ccccc2)cc1COc1ccc(F)cc1 | -3% | -14% | 29 | 0% | 13% | 10
COc1ccc2c(c1OC)C(=O)N(c1cccc(C(F)(F)F)c1)C2 | 27% | -1% | 103* | 5% | 1% | 20*
Cc1nnc(NC(=O)c2ccccc2-c2ccccc2C(=O)O)s1 | 9% | 1% | 2 | 3% | 17% | -1
Cc1ccc(C(=O)CC(=O)COc2ccc(Cl)cc2)cc1 | -30% | -13% | 27 | -11% | 123% | 18*
SMILES | AmpC no deterg | AmpC inh detg | Shiga inhibitor | SARS PLP yeast | AMA1-RON2 inh | Cycloheximide cs
Fc1cc(F)c2nc(Nc3nc4cc5c(cc4s3)OCO5)sc2c1 | -32% | -8% | 26 | -14% | 39% | 21*
COc1ccc(CNc2nc3ccccc3s2)cc1OC | 9% | -6% | 66* | -8% | -1% | 45*
COc1ccc(-c2csc(NC(=O)CN3C(=O)CCC3=O)n2)c(OC)c1 | -2% | ? | -11 | 23% | -11% | -3
CC(C)N1C(=O)S/C(=C/c2ccc3c(c2)n(C)c(=O)n3C)C1=O | -28% | 1% | -4 | 6% | 7% | -4
O=C(OCC(=O)C12CC3CC(CC(C3)C1)C2)c1cccnc1Cl | -18% | ? | 29 | 26% | -3% | 20*
CCN(CC)S(=O)(=O)c1cccc(-c2nc3n(n2)Cc2ccccc2-3)c1 | -21% | -6% | 26 | 2% | -6% | 15
COC(=O)C1=C(c2ccc3ccccc3c2)C[C@@H]2CC[C@H]1N2C | -1% | -5% | / | -28% | 4% | /
Oc1c(C=NCc2ccccc2)sc2ccccc12 | -27% | 1% | 91* | -1% | 26% | 28*
CC(=O)N1CCc2c(sc(NC(=O)Cc3ccc(F)cc3)c2C(N)=O)C1 | 4% | 1% | -3 | ? | 13% | 3
CC1CCCN(CCC(=O)Nc2ccc(Br)cc2)C1 (stereo not given) | -19% | -5% | -3 | 4% | -3% | -2
COc1cc2ccccc2cc1C(=O)NCC(c1cccs1)N(C)C (stereo not given) | 115% | 0% | 87* | 6% | -7% | 37*
Cc1cc(NC(=O)CSc2nnc(-c3ccc(O)cc3)o2)no1 | 49% | -2% | 52* | -1% | 93% | +
COCCn1cc(C(=O)NCCCOC(C)C)c2c3ccccc3n(C)c2c1=O | 36% | 2% | 3 | 3% | 7% | 2
O=C(CCNC(=O)c1ccc(Br)cc1)Nc1nccs1 | -16% | 4% | 22 | 0% | 4% | 19*
COc1ccccc1N1C(=O)c2cccnc2C1=O | -2% | 6% | -12 | -5% | 21% | -2
CCCn1nc(NC(=O)c2cccs2)c2cc3cc(OC)ccc3nc21 | -13% | -5% | 29* | -5% | 63% | 18*
COCCCn1nnnc1SCC(=O)N1CCCC1 | -4% | -6% | -28 | ? | 0% | -4
COc1ccc(N2C(=O)CSC23C(=O)N(C)c2ccccc23)cc1Cl (stereo not given) | / | -7% | / | / | / | /
CC(C)c1ccc(CNc2ncc(Br)cn2)cc1 | -9% | 2% | 32* | 1% | 4% | 17*
CC(C)(C)c1ccc(OCCC(=O)Nc2cccc(S(=O)(=O)N3CCCC3)c2)cc1 | 35% | -2% | / | 3% | 7% | /
COc1ccc(-c2oc3ccc(-c4cc(OC)c(OC)c(OC)c4)cc3c2C(=O)c2ccc(OC)nc2)cc1 | -25% | ? | -7 | 4% | 16% | -2
COCCNc1sc(S(=O)(=O)c2ccc(C)cc2)nc1S(=O)(=O)c1ccc(C)cc1 | / | 20% | / | / | / | /
Cc1nn(-c2ccc(C(=O)O)cc2)c(C)c1Oc1ccccc1O | -24% | ? | -6 | 1% | 4% | -2
CCSc1nc2sc3c(c2c(=O)n1CC)CCC3 | -14% | -12% | 1 | -3% | -2% | 1
